Results: publication PMC7862700, “An all-to-all approach to the identification of sequence-specific readers for epigenetic DNA modifications on cytosine”

Columns and labels:
Assay in all cases: DAPPL (digital affinity profiling via proximity ligation, sequencing); 10 mM Tris-HCl pH 7.5, 50 mM NaCl, 1 mM DTT, 4% glycerol, room temperature, 30 min; GST-TFs on glutathione beads, 16-mer random dsDNA library, 0.1% formaldehyde crosslink after washing; high values mean tight binding
FEV = molecular target: T1, FEV (Homo sapiens, UniProt Q99581 1-238); conditions: protein: recombinant; tags: N-terminal GST; dsDNA, one strand shown
T1 sequence: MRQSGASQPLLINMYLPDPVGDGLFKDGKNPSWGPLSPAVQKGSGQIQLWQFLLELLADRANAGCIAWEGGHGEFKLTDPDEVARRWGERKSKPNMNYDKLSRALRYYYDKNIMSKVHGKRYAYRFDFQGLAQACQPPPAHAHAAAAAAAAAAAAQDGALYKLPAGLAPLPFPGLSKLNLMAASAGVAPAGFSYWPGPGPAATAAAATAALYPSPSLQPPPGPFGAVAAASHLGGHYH
Procedure, shortened: (§1)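 Yeast served to express human transcription factors as GST fusions, which were then captured on glutathione beads and labelled with DNA barcodes. Pooled with a tag-only sample, they were incubated with 200 nmole of a 16-mer random double-stranded DNA library for 30 min at room temperature in Tris/NaCl/DTT/glycerol buffer, washed, crosslinked with 0.1% formaldehyde, ligated by proximity, amplified by PCR and sequenced. Dividing each hexamer's read frequency for a factor by its frequency for the tag-only sample gives the binding signal.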

ETV5 = ETV5 (Homo sapiens, UniProt P41161 1-510); conditions: protein: recombinant; tags: N-terminal GST; dsDNA, one strand shown
Chain of ETV5 (P41161 whole entry): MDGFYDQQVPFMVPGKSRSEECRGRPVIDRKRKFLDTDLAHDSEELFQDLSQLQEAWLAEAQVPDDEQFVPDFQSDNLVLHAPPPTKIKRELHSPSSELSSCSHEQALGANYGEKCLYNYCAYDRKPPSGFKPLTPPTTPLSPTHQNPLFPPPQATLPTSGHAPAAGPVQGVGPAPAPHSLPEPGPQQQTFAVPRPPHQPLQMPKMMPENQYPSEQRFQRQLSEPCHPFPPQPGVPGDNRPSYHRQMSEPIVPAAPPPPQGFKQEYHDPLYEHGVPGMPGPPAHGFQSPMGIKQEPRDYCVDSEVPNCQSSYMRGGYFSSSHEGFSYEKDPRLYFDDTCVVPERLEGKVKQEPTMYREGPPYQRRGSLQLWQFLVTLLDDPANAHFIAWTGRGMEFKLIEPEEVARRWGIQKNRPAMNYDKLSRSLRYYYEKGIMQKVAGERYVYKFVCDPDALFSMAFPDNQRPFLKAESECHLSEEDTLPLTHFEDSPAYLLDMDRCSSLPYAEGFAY
Procedure, shortened: as §1

HSF1 = HSF1 (Homo sapiens, UniProt Q00613 1-529); conditions: protein: recombinant; tags: N-terminal GST; chain copies: 3; dsDNA, one strand shown
Chain of HSF1 (Q00613 whole entry): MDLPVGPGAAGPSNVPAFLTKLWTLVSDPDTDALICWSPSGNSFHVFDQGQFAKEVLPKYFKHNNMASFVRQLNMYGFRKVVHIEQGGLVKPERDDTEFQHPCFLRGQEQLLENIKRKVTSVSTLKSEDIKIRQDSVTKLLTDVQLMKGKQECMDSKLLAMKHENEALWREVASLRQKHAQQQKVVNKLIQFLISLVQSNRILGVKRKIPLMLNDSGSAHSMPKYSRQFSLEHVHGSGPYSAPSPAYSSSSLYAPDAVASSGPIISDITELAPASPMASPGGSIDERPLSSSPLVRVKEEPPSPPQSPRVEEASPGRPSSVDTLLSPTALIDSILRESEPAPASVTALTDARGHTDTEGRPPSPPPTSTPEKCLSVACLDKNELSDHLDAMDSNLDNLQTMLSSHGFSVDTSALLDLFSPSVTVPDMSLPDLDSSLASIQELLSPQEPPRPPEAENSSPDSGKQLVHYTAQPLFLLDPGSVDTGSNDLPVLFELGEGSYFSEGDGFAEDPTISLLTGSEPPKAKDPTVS
Procedure, shortened: as §1

SPIC = molecular target: T2, SPIC (Homo sapiens, UniProt Q8N5J4 1-248); conditions: protein: recombinant; tags: N-terminal GST; dsDNA, one strand shown
T2 sequence: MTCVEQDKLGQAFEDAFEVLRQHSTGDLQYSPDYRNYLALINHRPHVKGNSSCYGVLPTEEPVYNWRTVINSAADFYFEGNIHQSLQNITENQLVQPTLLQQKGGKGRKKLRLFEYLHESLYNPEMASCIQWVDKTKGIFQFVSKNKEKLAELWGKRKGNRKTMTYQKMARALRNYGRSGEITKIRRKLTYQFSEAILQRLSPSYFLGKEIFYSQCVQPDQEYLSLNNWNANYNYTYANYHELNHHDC
Procedure, shortened: as §1

ELF4 = ELF4 (Homo sapiens, UniProt Q99607 1-663); conditions: protein: recombinant; tags: N-terminal GST; dsDNA, one strand shown
Chain of ELF4 (Q99607 whole entry): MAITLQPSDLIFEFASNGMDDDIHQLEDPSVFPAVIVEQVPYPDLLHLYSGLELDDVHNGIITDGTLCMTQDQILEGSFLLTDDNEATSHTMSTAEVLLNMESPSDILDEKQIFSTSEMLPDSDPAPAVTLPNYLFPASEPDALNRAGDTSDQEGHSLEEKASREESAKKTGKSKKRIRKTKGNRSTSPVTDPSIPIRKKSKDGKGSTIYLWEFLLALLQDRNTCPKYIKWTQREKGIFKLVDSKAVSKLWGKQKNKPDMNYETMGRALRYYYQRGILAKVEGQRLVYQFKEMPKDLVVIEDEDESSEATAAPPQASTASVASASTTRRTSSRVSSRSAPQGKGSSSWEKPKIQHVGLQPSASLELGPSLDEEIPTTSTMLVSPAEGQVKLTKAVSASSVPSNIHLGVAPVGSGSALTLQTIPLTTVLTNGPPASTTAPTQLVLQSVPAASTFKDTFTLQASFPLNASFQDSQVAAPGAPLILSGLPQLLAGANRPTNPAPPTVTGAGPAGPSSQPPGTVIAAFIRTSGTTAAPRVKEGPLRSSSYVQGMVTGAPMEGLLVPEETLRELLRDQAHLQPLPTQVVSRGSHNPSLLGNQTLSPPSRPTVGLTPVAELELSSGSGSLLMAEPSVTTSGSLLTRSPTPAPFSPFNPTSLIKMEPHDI
Procedure, shortened: as §1

ELK4 = molecular target: T3, ELK4 (Homo sapiens, UniProt P28324-2 1-405); conditions: protein: recombinant; tags: N-terminal GST; dsDNA, one strand shown
T3 sequence: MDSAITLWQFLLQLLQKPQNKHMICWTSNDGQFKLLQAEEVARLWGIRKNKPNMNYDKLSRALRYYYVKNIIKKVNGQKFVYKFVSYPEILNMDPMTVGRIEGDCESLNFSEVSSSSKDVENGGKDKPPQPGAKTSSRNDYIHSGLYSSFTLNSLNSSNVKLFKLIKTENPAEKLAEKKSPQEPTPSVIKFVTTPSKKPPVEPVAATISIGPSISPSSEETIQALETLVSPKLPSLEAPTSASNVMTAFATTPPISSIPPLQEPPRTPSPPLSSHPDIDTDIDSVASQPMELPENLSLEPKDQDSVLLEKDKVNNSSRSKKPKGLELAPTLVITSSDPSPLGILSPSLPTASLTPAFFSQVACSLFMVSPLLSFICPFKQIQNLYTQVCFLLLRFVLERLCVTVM
Procedure, shortened: as §1

ETV2 = molecular target: T4, ETV2 (Homo sapiens, UniProt O00321 1-342); conditions: protein: recombinant; tags: N-terminal GST; dsDNA, one strand shown
T4 sequence: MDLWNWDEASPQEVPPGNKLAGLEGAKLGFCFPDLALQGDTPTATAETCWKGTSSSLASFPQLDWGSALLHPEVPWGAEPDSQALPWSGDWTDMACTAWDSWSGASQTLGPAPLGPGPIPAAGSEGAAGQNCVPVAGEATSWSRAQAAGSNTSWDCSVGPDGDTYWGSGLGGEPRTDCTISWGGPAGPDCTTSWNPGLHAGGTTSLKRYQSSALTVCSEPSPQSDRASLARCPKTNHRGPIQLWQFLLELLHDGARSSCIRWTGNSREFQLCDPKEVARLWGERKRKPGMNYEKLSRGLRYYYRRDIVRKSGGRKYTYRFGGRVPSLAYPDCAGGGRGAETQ
Procedure, shortened: as §1

ELF3 = molecular target: T5, ELF3 (Homo sapiens, UniProt P78545 1-371); conditions: protein: recombinant; tags: N-terminal GST; dsDNA, one strand shown
T5 sequence: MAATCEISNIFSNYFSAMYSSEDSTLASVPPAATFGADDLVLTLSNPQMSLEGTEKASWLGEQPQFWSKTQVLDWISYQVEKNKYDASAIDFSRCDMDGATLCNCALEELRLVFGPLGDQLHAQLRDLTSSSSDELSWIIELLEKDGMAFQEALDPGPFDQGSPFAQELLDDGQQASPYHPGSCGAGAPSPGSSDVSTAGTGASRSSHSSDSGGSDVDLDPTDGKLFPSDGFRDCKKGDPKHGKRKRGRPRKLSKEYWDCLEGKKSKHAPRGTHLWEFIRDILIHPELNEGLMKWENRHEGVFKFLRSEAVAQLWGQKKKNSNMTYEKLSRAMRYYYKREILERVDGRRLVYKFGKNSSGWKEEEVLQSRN
Procedure, shortened: as §1

CRX = CRX (Homo sapiens, UniProt O43186 1-299); conditions: protein: recombinant; tags: N-terminal GST; dsDNA, one strand shown
Chain of CRX (O43186 whole entry): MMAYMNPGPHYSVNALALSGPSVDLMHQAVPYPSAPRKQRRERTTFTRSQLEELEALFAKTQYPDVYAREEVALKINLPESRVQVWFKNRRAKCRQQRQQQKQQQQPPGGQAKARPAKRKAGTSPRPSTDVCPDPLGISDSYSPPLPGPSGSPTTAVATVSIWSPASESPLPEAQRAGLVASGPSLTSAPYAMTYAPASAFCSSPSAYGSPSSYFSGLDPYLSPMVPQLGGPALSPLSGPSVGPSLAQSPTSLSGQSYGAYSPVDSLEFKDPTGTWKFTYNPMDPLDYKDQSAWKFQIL
Procedure, shortened: as §1

ETV1 = ETV1 (Homo sapiens, UniProt P50549 1-477); conditions: protein: recombinant; tags: N-terminal GST; dsDNA, one strand shown
Chain of ETV1 (P50549 whole entry): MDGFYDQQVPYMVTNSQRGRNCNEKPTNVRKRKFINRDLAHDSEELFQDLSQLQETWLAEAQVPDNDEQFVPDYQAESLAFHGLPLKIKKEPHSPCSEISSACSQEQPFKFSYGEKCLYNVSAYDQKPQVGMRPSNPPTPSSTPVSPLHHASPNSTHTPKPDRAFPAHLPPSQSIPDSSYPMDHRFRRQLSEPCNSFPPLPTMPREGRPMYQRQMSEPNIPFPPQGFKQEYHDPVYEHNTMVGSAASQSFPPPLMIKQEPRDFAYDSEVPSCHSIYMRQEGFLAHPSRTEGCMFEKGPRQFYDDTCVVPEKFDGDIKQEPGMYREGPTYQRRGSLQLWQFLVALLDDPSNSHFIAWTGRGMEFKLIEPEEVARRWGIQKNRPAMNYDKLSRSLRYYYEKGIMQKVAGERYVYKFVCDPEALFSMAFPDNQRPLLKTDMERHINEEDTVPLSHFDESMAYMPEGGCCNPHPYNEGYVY
Procedure, shortened: as §1

ERF = molecular target: T6, ERF (Homo sapiens, UniProt P50548 1-548); conditions: protein: recombinant; tags: N-terminal GST; dsDNA, one strand shown
T6 sequence: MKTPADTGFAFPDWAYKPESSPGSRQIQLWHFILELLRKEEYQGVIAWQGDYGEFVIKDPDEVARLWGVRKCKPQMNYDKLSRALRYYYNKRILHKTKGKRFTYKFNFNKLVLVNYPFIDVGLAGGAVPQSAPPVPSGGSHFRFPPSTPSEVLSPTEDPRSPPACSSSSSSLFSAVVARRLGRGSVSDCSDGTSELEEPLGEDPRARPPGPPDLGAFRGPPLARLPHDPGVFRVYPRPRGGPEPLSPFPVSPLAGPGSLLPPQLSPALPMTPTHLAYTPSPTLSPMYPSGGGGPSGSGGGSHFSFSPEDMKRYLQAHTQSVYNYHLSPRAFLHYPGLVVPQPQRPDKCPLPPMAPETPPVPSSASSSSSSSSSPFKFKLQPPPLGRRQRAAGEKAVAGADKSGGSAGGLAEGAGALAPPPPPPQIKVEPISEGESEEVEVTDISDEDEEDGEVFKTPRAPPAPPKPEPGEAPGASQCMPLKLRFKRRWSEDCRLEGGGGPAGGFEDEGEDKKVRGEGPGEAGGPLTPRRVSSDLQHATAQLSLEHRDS
Procedure, shortened: as §1

ETV3L = molecular target: T7, ETV3L (Homo sapiens, UniProt Q6ZN32 1-361); conditions: protein: recombinant; tags: N-terminal GST; dsDNA, one strand shown
T7 sequence: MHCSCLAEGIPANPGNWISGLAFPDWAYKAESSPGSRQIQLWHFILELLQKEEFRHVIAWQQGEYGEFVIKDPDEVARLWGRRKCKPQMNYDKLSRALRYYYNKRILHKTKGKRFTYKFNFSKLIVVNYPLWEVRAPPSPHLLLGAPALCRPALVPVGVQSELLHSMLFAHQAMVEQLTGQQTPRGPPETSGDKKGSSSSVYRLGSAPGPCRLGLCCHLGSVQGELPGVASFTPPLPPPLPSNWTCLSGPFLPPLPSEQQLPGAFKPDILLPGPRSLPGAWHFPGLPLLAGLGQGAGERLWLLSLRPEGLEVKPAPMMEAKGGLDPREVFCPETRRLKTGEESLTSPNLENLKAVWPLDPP
Procedure, shortened: as §1

ETS2 = molecular target: T8, ETS2 (Homo sapiens, UniProt P15036 1-469); conditions: protein: recombinant; tags: N-terminal GST; dsDNA, one strand shown
T8 sequence: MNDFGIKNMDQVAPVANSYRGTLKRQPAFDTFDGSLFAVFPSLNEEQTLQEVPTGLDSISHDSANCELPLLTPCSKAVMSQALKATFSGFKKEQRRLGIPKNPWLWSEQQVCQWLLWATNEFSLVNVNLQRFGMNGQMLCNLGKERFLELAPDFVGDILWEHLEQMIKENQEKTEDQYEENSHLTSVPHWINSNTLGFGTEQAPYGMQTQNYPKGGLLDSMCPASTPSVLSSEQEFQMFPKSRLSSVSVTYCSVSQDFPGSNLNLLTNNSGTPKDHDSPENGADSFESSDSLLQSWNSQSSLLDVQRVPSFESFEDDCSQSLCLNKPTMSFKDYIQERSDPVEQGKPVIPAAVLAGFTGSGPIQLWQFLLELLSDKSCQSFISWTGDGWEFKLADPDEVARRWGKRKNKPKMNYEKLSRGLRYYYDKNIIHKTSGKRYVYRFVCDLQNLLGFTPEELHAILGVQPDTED
Procedure, shortened: as §1

SPDEF = molecular target: T9, SPDEF (Homo sapiens, UniProt O95238 1-335); conditions: protein: recombinant; tags: N-terminal GST; dsDNA, one strand shown
T9 sequence: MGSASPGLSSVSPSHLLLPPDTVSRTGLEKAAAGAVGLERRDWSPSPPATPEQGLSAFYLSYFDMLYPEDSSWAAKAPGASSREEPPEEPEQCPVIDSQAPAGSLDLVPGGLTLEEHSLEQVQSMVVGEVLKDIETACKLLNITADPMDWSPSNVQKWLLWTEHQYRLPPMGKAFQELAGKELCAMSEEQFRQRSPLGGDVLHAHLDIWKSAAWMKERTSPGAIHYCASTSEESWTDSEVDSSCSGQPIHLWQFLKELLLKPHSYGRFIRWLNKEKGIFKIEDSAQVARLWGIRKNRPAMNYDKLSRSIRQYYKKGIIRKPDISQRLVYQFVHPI
Procedure, shortened: as §1

ETV7 = molecular target: T10, ETV7 (Homo sapiens, UniProt Q9Y603 1-341); conditions: protein: recombinant; tags: N-terminal GST; dsDNA, one strand shown
T10 sequence: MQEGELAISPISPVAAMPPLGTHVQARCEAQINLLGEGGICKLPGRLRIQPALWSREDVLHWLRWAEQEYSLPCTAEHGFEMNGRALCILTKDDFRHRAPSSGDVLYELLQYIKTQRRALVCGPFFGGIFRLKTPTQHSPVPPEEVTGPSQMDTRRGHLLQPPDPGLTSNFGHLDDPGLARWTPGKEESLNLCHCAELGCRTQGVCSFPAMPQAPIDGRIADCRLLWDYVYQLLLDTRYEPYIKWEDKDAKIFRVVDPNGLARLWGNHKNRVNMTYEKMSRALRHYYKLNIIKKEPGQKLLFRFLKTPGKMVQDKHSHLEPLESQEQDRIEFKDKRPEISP
Procedure, shortened: as §1

ELF5 = molecular target: T11, ELF5 (Homo sapiens, UniProt Q9UKW6-2 1-255); conditions: protein: recombinant; tags: N-terminal GST; dsDNA, one strand shown
T11 sequence: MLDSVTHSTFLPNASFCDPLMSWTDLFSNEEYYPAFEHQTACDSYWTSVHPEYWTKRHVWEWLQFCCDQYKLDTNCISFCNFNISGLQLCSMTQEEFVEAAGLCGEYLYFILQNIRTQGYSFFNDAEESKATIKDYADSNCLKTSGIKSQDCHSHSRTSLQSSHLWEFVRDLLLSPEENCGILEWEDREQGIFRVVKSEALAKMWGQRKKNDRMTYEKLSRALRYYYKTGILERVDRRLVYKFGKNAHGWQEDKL
Procedure, shortened: as §1

ETV3 = molecular target: T12, ETV3 (Homo sapiens, UniProt P41162-2 1-143); conditions: protein: recombinant; tags: N-terminal GST; dsDNA, one strand shown
T12 sequence: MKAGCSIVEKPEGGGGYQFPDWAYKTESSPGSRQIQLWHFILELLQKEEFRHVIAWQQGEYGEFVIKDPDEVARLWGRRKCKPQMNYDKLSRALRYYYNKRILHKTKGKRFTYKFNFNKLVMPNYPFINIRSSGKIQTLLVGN
Procedure, shortened: as §1

ETV6 = ETV6 (Homo sapiens, UniProt P41212 1-452); conditions: protein: recombinant; tags: N-terminal GST; dsDNA, one strand shown
Chain of ETV6 (P41212 whole entry): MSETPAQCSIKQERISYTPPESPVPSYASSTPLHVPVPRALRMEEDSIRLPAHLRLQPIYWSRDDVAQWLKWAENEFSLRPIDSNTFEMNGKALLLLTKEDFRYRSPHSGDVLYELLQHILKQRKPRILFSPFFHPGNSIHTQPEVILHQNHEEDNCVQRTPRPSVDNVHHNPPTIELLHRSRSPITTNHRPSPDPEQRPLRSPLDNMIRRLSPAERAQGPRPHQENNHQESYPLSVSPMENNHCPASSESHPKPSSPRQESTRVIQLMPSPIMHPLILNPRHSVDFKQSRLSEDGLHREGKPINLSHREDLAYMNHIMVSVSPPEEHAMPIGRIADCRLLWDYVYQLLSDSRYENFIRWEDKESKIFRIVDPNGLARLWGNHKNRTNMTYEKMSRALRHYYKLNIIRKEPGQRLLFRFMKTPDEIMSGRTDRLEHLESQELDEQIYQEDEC
Procedure, shortened: as §1

Q: Which binding signal (FEV) does the source give for TCGTTC here?
A: The binding signal was 1.23 fold enrichment (6-mer frequency, TF over GST control).

Q: And the binding signal (ETV5)?
A: The binding signal was 1.29 fold enrichment (6-mer frequency, TF over GST control).

Q: And the binding signal (HSF1)?
A: The binding signal was 1.39 fold enrichment (6-mer frequency, TF over GST control).

Q: And the binding signal (SPIC)?
A: Its binding signal is 1.23 fold enrichment (6-mer frequency, TF over GST control).

Q: What about the binding signal (ELF4) of the same sequence?
A: The binding signal was 1.31 fold enrichment (6-mer frequency, TF over GST control).

Q: What about the binding signal (ELK4) of the same sequence?
A: The binding signal was 1.39 fold enrichment (6-mer frequency, TF over GST control).

Q: What about the binding signal (ETV2) of the same sequence?
A: The binding signal was 1.37 fold enrichment (6-mer frequency, TF over GST control).

Q: What about the binding signal (ELF3) of the same sequence?
A: The binding signal was 1.15 fold enrichment (6-mer frequency, TF over GST control).

Q: And the binding signal (CRX)?
A: The binding signal was 1.04 fold enrichment (6-mer frequency, TF over GST control).

Q: And the binding signal (ETV1)?
A: Its binding signal is 1.2 fold enrichment (6-mer frequency, TF over GST control).

Q: What about the binding signal (ERF) of the same sequence?
A: The binding signal was 1.36 fold enrichment (6-mer frequency, TF over GST control).

Q: What about the binding signal (ETV3L) of the same sequence?
A: The binding signal was 1.25 fold enrichment (6-mer frequency, TF over GST control).

Q: What about the binding signal (ETS2) of the same sequence?
A: Its binding signal is 1.2 fold enrichment (6-mer frequency, TF over GST control).

Q: What about the binding signal (SPDEF) of the same sequence?
A: Its binding signal is 1.3 fold enrichment (6-mer frequency, TF over GST control).

Q: What about the binding signal (ETV7) of the same sequence?
A: The binding signal was 1.15 fold enrichment (6-mer frequency, TF over GST control).

Q: And the binding signal (ELF5)?
A: Its binding signal is 1.27 fold enrichment (6-mer frequency, TF over GST control).

Q: What about the binding signal (ETV3) of the same sequence?
A: Its binding signal is 1.26 fold enrichment (6-mer frequency, TF over GST control).

Q: What about the binding signal (ETV6) of the same sequence?
A: The binding signal was 1.29 fold enrichment (6-mer frequency, TF over GST control).
